{"source": "paper PMC5700166", "key": {"[1]": {"target": "T1, GST-Nv-NF-kB (Ser allele) (Nematostella vectensis, UniProt A7UNT2 2-411)", "T1 sequence": "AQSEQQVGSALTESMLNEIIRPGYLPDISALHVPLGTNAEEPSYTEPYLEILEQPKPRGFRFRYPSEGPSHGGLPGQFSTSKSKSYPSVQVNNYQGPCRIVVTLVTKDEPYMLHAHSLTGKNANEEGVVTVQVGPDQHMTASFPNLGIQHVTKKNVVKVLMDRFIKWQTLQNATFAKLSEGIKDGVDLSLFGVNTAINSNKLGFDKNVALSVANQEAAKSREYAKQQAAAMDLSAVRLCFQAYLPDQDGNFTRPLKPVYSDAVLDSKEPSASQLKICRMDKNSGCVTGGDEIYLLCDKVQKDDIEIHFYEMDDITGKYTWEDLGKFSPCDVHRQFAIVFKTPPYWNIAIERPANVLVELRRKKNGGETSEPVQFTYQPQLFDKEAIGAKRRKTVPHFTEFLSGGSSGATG", "experiment": "protein-binding microarray (PBM); PBM: ~300 nM protein, 6 mM HEPES pH 7.8, 80 mM KCl, 0.5 mM EDTA, 0.5 mM EGTA, 6% glycerol, 35 ng/ul poly-dIdC, 1% milk, 1 h, room temperature; high values mean tight binding", "details": "dsDNA, one strand shown"}, "GST-Hu-p50": {"target": "GST-Hu-p50 (Homo sapiens, UniProt P19838 7-356)", "sequence (P19838 7-356)": "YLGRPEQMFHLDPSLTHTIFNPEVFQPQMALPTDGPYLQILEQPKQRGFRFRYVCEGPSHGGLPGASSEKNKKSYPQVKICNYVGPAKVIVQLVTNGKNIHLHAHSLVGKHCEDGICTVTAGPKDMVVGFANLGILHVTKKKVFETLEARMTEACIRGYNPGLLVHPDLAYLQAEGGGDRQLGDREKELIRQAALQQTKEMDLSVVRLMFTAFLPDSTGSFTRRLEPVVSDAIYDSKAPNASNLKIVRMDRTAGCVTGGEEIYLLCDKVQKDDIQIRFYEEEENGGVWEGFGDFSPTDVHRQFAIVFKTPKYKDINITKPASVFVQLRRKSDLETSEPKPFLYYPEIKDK", "experiment": "protein-binding microarray (PBM); PBM: ~300 nM protein, 6 mM HEPES pH 7.8, 80 mM KCl, 0.5 mM EDTA, 0.5 mM EGTA, 6% glycerol, 35 ng/ul poly-dIdC, 1% milk, 1 h, room temperature; Ap Aiptasia and Nv Nematostella (sea anemones) / Co Capsaspora / Aq Amphimedon (sponge) / Dm Drosophila / Hu human; RHD is the Rel homology domain; high values mean tight binding", "details": "dsDNA, one strand shown"}}, "data": [{"sequence": "CCGATTAACATCACCTTCCCCCCTGATGTTAATCGGGTCTTGATTCGCTTGACGCTGCTG", "values": [{"measurement": "binding signal", "setting": "[1]", "result": 5.23, "unit": "z-score"}, {"measurement": "binding signal", "setting": "GST-Hu-p50", "result": 4.59, "unit": "z-score"}]}, {"sequence": "CCGATTAACATCAAAAAAAGTCCTGATGTTAATCGGGTCTTGATTCGCTTGACGCTGCTG", "values": [{"measurement": "binding signal", "setting": "[1]", "result": 1.42, "unit": "z-score"}, {"measurement": "binding signal", "setting": "GST-Hu-p50", "result": 2.19, "unit": "z-score"}]}, {"sequence": "CCGATTAACATCAGAAGTTCCCATGATGTTAATCGGGTCTTGATTCGCTTGACGCTGCTG", "values": [{"measurement": "binding signal", "setting": "[1]", "result": 1.1, "unit": "z-score"}, {"measurement": "binding signal", "setting": "GST-Hu-p50", "result": 1.09, "unit": "z-score"}]}, {"sequence": "CCGATTAACATCACGGTACGGGGTGATGTTAATCGGGTCTTGATTCGCTTGACGCTGCTG", "values": [{"measurement": "binding signal", "setting": "[1]", "result": 1.3, "unit": "z-score"}, {"measurement": "binding signal", "setting": "GST-Hu-p50", "result": 1.71, "unit": "z-score"}]}, {"sequence": "CCGATTAACATCAGGAAAACCCATGATGTTAATCGGGTCTTGATTCGCTTGACGCTGCTG", "values": [{"measurement": "binding signal", "setting": "[1]", "result": 1.48, "unit": "z-score"}, {"measurement": "binding signal", "setting": "GST-Hu-p50", "result": 2.32, "unit": "z-score"}]}, {"sequence": "CCGATTAACATCAAATCTTTCCCTGATGTTAATCGGGTCTTGATTCGCTTGACGCTGCTG", "values": [{"measurement": "binding signal", "setting": "[1]", "result": 6.25, "unit": "z-score"}, {"measurement": "binding signal", "setting": "GST-Hu-p50", "result": 3.68, "unit": "z-score"}]}, {"sequence": "CCGATTAACATCAGGCTTTCCCATGATGTTAATCGGGTCTTGATTCGCTTGACGCTGCTG", "values": [{"measurement": "binding signal", "setting": "[1]", "result": 1.98, "unit": "z-score"}, {"measurement": "binding signal", "setting": "GST-Hu-p50", "result": 1.36, "unit": "z-score"}]}, {"sequence": "CCGATTAACATCACAAAACTCCCTGATGTTAATCGGGTCTTGATTCGCTTGACGCTGCTG", "values": [{"measurement": "binding signal", "setting": "[1]", "result": 6.52, "unit": "z-score"}, {"measurement": "binding signal", "setting": "GST-Hu-p50", "result": 4.95, "unit": "z-score"}]}, {"sequence": "CCGATTAACATCACGGGAATCCCTGATGTTAATCGGGTCTTGATTCGCTTGACGCTGCTG", "values": [{"measurement": "binding signal", "setting": "[1]", "result": 4.38, "unit": "z-score"}, {"measurement": "binding signal", "setting": "GST-Hu-p50", "result": 3.99, "unit": "z-score"}]}, {"sequence": "CCGATTAACATCAGGGCTTTACCTGATGTTAATCGGGTCTTGATTCGCTTGACGCTGCTG", "values": [{"measurement": "binding signal", "setting": "[1]", "result": 1.71, "unit": "z-score"}, {"measurement": "binding signal", "setting": "GST-Hu-p50", "result": 2.02, "unit": "z-score"}]}, {"sequence": "CCGATTAACATCAAACCCCCCCGTGATGTTAATCGGGTCTTGATTCGCTTGACGCTGCTG", "values": [{"measurement": "binding signal", "setting": "[1]", "result": 4.7, "unit": "z-score"}, {"measurement": "binding signal", "setting": "GST-Hu-p50", "result": 5.27, "unit": "z-score"}]}, {"sequence": "CCGATTAACATCAAAAGAATCCCTGATGTTAATCGGGTCTTGATTCGCTTGACGCTGCTG", "values": [{"measurement": "binding signal", "setting": "[1]", "result": 2.43, "unit": "z-score"}, {"measurement": "binding signal", "setting": "GST-Hu-p50", "result": 3.14, "unit": "z-score"}]}, {"sequence": "CCGATTAACATCAAGGGGGTGACTGATGTTAATCGGGTCTTGATTCGCTTGACGCTGCTG", "values": [{"measurement": "binding signal", "setting": "[1]", "result": 3.83, "unit": "z-score"}, {"measurement": "binding signal", "setting": "GST-Hu-p50", "result": 3.9, "unit": "z-score"}]}, {"sequence": "CCGATTAACATCATAATTCCCAATGATGTTAATCGGGTCTTGATTCGCTTGACGCTGCTG", "values": [{"measurement": "binding signal", "setting": "[1]", "result": 3.07, "unit": "z-score"}, {"measurement": "binding signal", "setting": "GST-Hu-p50", "result": 2.73, "unit": "z-score"}]}, {"sequence": "CCGATTAACATCAAAATAATCCCTGATGTTAATCGGGTCTTGATTCGCTTGACGCTGCTG", "values": [{"measurement": "binding signal", "setting": "[1]", "result": 3.57, "unit": "z-score"}, {"measurement": "binding signal", "setting": "GST-Hu-p50", "result": 3.58, "unit": "z-score"}]}, {"sequence": "CCGATTAACATCAGGGAATTCACTGATGTTAATCGGGTCTTGATTCGCTTGACGCTGCTG", "values": [{"measurement": "binding signal", "setting": "[1]", "result": 4.73, "unit": "z-score"}, {"measurement": "binding signal", "setting": "GST-Hu-p50", "result": 4.11, "unit": "z-score"}]}, {"sequence": "CCGATTAACATCAGAAATTTACCTGATGTTAATCGGGTCTTGATTCGCTTGACGCTGCTG", "values": [{"measurement": "binding signal", "setting": "[1]", "result": 4.13, "unit": "z-score"}, {"measurement": "binding signal", "setting": "GST-Hu-p50", "result": 3.29, "unit": "z-score"}]}, {"sequence": "CCGATTAACATCAAGGAATTTCCTGATGTTAATCGGGTCTTGATTCGCTTGACGCTGCTG", "values": [{"measurement": "binding signal", "setting": "[1]", "result": 1.22, "unit": "z-score"}, {"measurement": "binding signal", "setting": "GST-Hu-p50", "result": 1.48, "unit": "z-score"}]}, {"sequence": "CCGATTAACATCAGGGACAGCCCTGATGTTAATCGGGTCTTGATTCGCTTGACGCTGCTG", "values": [{"measurement": "binding signal", "setting": "[1]", "result": 2.03, "unit": "z-score"}, {"measurement": "binding signal", "setting": "GST-Hu-p50", "result": 3.54, "unit": "z-score"}]}, {"sequence": "CCGATTAACATCAGGGAAAAGAATGATGTTAATCGGGTCTTGATTCGCTTGACGCTGCTG", "values": [{"measurement": "binding signal", "setting": "[1]", "result": 4.96, "unit": "z-score"}, {"measurement": "binding signal", "setting": "GST-Hu-p50", "result": 2.53, "unit": "z-score"}]}, {"sequence": "CCGATTAACATCAGGGGACTATATGATGTTAATCGGGTCTTGATTCGCTTGACGCTGCTG", "values": [{"measurement": "binding signal", "setting": "[1]", "result": 4.77, "unit": "z-score"}, {"measurement": "binding signal", "setting": "GST-Hu-p50", "result": 4.35, "unit": "z-score"}]}, {"sequence": "CCGATTAACATCACCTCCGTATCTGATGTTAATCGGGTCTTGATTCGCTTGACGCTGCTG", "values": [{"measurement": "binding signal", "setting": "[1]", "result": 1.11, "unit": "z-score"}, {"measurement": "binding signal", "setting": "GST-Hu-p50", "result": 1.28, "unit": "z-score"}]}, {"sequence": "CCGATTAACATCATGGAGGGAGGTGATGTTAATCGGGTCTTGATTCGCTTGACGCTGCTG", "values": [{"measurement": "binding signal", "setting": "[1]", "result": 1.02, "unit": "z-score"}, {"measurement": "binding signal", "setting": "GST-Hu-p50", "result": 1.63, "unit": "z-score"}]}, {"sequence": "CCGATTAACATCAGGGAAAGAACTGATGTTAATCGGGTCTTGATTCGCTTGACGCTGCTG", "values": [{"measurement": "binding signal", "setting": "[1]", "result": 3.33, "unit": "z-score"}, {"measurement": "binding signal", "setting": "GST-Hu-p50", "result": 2.37, "unit": "z-score"}]}, {"sequence": "CCGATTAACATCAGGGTATTCCATGATGTTAATCGGGTCTTGATTCGCTTGACGCTGCTG", "values": [{"measurement": "binding signal", "setting": "[1]", "result": 4.16, "unit": "z-score"}, {"measurement": "binding signal", "setting": "GST-Hu-p50", "result": 4.11, "unit": "z-score"}]}, {"sequence": "CCGATTAACATCACCCGGGAAAATGATGTTAATCGGGTCTTGATTCGCTTGACGCTGCTG", "values": [{"measurement": "binding signal", "setting": "[1]", "result": 4.34, "unit": "z-score"}, {"measurement": "binding signal", "setting": "GST-Hu-p50", "result": 3.07, "unit": "z-score"}]}, {"sequence": "CCGATTAACATCAATATACCCCCTGATGTTAATCGGGTCTTGATTCGCTTGACGCTGCTG", "values": [{"measurement": "binding signal", "setting": "[1]", "result": 5.46, "unit": "z-score"}, {"measurement": "binding signal", "setting": "GST-Hu-p50", "result": 4.42, "unit": "z-score"}]}, {"sequence": "CCGATTAACATCAGGAGATACCCTGATGTTAATCGGGTCTTGATTCGCTTGACGCTGCTG", "values": [{"measurement": "binding signal", "setting": "[1]", "result": 1.65, "unit": "z-score"}, {"measurement": "binding signal", "setting": "GST-Hu-p50", "result": 2.58, "unit": "z-score"}]}, {"sequence": "CCGATTAACATCACAACCCCCCCTGATGTTAATCGGGTCTTGATTCGCTTGACGCTGCTG", "values": [{"measurement": "binding signal", "setting": "[1]", "result": 4.57, "unit": "z-score"}, {"measurement": "binding signal", "setting": "GST-Hu-p50", "result": 4.53, "unit": "z-score"}]}, {"sequence": "CCGATTAACATCAATGCACCCCCTGATGTTAATCGGGTCTTGATTCGCTTGACGCTGCTG", "values": [{"measurement": "binding signal", "setting": "[1]", "result": 4.37, "unit": "z-score"}, {"measurement": "binding signal", "setting": "GST-Hu-p50", "result": 4.12, "unit": "z-score"}]}, {"sequence": "CCGATTAACATCAAGGGGGTAAATGATGTTAATCGGGTCTTGATTCGCTTGACGCTGCTG", "values": [{"measurement": "binding signal", "setting": "[1]", "result": 4.81, "unit": "z-score"}, {"measurement": "binding signal", "setting": "GST-Hu-p50", "result": 4.37, "unit": "z-score"}]}, {"sequence": "CCGATTAACATCAAGAAAATCCCTGATGTTAATCGGGTCTTGATTCGCTTGACGCTGCTG", "values": [{"measurement": "binding signal", "setting": "[1]", "result": 4.75, "unit": "z-score"}]}, {"sequence": "CCGATTAACATCAGGGGGTCACCTGATGTTAATCGGGTCTTGATTCGCTTGACGCTGCTG", "values": [{"measurement": "binding signal", "setting": "[1]", "result": 2.36, "unit": "z-score"}, {"measurement": "binding signal", "setting": "GST-Hu-p50", "result": 2.9, "unit": "z-score"}]}]}
